Laboratory results from the supplement of paper PMC11001985.

Each target was assayed with C#CCNC(=O)CCSSCCC(=O)NCCc1ccc(C=O)c(C=O)c1 (assay: lysine labeling ratio R10:1 (500 µM / 50 µM probe), SILAC-ABPP in living cells; higher = lower intrinsic lysine reactivity toward the probe, active = 2 or less). Details: HeLa; probe concentrations 500 vs 50 µM.
In short: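 For each lysine, R is the median over forward and reverse replicates of the filtered median MS1 peptide ratio of high probe to low probe. The probe, an alkyne-tagged, disulfide-linked lysine probe, was given at 500 µM or 50 µM to living SILAC light and heavy HeLa cells in PBS at room temperature, with label swaps. Values are capped at 20.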

UniProt Q14980, sequence (Q14980 whole entry): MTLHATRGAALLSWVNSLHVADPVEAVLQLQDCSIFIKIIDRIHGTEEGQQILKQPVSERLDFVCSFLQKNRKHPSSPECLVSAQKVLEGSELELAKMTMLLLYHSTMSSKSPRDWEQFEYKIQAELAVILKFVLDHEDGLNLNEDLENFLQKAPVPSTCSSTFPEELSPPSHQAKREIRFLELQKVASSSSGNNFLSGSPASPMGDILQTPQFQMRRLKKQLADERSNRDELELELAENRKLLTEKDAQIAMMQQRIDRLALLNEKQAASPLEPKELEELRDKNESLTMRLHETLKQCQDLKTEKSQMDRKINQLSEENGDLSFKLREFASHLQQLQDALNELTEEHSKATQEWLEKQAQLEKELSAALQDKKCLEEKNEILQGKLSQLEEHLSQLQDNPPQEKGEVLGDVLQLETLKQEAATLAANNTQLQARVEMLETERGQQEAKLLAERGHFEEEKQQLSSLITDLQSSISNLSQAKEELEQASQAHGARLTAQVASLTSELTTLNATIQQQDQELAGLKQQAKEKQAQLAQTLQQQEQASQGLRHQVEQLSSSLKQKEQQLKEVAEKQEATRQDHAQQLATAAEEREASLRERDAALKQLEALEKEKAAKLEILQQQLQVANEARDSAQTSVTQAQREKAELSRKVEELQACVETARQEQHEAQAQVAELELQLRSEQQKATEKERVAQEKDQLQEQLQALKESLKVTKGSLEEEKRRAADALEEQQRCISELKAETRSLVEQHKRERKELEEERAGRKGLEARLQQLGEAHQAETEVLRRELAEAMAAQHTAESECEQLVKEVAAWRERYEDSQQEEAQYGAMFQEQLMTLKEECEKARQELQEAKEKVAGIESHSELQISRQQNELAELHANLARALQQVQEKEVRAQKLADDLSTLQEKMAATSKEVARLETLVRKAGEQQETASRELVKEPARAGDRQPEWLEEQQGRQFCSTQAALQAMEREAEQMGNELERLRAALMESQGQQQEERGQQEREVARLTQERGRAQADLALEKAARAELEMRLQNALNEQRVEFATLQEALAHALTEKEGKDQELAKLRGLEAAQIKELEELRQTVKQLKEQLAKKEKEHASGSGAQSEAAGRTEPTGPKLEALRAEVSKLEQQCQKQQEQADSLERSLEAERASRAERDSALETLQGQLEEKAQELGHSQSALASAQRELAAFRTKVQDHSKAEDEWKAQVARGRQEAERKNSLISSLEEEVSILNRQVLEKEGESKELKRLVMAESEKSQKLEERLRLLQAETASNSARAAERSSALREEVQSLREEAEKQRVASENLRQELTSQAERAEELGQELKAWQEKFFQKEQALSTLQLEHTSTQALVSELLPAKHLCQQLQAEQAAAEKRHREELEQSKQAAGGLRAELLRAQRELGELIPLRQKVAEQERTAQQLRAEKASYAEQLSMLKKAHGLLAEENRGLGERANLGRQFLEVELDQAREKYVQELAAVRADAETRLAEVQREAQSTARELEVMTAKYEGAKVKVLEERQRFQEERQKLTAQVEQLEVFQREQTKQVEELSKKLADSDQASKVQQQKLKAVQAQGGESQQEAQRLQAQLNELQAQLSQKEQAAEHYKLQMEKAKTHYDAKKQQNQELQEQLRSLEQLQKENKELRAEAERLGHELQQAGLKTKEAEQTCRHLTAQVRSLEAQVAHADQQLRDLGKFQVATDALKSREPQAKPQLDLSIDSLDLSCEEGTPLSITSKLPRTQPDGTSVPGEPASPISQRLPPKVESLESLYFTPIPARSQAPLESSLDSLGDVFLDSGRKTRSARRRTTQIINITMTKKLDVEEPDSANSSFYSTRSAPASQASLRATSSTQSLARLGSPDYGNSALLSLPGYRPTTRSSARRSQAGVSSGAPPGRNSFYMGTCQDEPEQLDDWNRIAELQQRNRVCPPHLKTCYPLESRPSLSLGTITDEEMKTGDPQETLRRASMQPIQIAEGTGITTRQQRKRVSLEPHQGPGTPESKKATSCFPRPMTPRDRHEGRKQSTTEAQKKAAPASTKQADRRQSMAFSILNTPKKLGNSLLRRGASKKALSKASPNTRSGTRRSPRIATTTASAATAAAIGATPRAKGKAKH
UniProt P00533, sequence (P00533 whole entry): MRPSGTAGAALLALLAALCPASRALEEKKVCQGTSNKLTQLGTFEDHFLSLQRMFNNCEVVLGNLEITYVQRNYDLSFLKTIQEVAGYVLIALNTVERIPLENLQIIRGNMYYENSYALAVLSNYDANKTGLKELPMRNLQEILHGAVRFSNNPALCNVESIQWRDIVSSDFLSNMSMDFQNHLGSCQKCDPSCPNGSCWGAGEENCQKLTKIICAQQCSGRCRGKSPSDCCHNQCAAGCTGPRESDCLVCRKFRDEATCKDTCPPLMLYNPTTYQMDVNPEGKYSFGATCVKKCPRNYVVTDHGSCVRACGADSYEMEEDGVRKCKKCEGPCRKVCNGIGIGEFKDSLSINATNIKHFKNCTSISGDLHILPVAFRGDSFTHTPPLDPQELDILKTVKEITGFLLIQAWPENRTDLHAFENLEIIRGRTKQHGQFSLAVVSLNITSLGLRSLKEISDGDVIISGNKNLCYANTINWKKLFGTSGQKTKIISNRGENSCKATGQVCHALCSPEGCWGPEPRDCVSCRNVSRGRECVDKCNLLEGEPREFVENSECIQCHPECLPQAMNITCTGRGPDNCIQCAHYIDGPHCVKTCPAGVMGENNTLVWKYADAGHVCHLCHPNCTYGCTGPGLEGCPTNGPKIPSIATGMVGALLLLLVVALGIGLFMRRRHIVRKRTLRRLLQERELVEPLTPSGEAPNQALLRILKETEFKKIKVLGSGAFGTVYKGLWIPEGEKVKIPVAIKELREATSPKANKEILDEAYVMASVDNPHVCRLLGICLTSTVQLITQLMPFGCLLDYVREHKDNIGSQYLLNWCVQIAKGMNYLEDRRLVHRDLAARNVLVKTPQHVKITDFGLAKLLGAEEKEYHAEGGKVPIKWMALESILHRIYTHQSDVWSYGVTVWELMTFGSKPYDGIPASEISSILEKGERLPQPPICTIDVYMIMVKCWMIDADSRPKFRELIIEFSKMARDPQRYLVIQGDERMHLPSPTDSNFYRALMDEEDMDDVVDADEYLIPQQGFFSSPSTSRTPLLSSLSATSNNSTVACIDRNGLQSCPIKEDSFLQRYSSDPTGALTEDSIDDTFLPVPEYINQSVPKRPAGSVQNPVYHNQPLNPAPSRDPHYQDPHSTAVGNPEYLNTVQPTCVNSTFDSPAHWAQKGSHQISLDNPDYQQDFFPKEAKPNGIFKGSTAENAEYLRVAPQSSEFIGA
UniProt Q9BVK6, sequence (Q9BVK6 whole entry): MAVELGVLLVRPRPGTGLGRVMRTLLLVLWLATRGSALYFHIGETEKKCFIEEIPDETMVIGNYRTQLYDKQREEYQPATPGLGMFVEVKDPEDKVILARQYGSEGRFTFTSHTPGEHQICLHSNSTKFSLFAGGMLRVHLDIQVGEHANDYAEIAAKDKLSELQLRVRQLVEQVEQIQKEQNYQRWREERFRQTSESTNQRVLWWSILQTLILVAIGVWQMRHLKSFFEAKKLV
UniProt P78371, sequence (P78371 whole entry): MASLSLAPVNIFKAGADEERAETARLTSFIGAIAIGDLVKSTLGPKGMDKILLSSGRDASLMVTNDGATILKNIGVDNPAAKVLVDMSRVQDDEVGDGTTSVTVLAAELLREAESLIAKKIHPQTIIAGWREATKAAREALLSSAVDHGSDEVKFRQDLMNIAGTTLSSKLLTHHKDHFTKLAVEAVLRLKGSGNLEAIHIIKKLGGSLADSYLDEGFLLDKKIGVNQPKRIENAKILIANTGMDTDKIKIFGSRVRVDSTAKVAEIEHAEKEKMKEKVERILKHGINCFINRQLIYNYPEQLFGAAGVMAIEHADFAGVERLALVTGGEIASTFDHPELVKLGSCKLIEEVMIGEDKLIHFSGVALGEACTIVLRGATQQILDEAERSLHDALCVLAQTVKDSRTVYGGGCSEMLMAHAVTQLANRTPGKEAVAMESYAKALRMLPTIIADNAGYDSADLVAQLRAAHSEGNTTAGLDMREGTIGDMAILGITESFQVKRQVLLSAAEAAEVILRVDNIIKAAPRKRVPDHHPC
UniProt Q12906, sequence (Q12906 whole entry): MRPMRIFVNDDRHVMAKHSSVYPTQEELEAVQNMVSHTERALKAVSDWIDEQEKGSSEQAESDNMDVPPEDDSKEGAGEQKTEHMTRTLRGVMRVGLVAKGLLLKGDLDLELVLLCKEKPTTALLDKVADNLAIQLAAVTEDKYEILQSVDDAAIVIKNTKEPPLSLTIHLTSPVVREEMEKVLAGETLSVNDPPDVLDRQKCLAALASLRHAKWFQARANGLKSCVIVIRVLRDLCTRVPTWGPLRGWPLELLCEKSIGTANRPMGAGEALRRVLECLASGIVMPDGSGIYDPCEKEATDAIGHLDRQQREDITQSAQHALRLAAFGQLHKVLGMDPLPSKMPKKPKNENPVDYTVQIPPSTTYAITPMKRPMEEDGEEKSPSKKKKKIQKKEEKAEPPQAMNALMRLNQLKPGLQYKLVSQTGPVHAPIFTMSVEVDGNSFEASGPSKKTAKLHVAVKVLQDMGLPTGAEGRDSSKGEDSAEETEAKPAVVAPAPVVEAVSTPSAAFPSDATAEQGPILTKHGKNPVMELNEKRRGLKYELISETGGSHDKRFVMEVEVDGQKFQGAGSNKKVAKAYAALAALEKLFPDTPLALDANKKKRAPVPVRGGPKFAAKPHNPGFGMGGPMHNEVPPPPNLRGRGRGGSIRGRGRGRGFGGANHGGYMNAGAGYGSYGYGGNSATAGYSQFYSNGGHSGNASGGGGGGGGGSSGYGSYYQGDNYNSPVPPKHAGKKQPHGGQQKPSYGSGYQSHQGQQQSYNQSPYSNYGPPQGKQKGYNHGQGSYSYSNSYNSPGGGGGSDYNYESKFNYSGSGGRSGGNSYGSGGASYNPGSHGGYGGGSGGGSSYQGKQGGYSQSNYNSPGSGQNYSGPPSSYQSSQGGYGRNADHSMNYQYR

Lysine labeling ratio R10:1, inactive:
NUMA1 (lysine site: K925) (UniProt Q14980) 2.01, PGK1 (lysine site: K323) (UniProt P00558) 5.55, FOLR1 (lysine site: K76) (UniProt P15328) 3.42, HSPA5 (lysine site: K213) (UniProt P11021) 5.61, ITGA6 (lysine site: K404) (UniProt P23229) 6.64, EDIL3 (lysine site: K263) (UniProt O43854) 2.69, DISP1 (lysine site: K380) (UniProt Q96F81) 2.05, IGF1R (lysine site: K892) (UniProt P08069) 3.9, PTPRF (lysine site: K204) (UniProt P10586) 4.93, EGFR (lysine site: K294) (UniProt P00533) 3.59, ITGB1 (lysine site: K87) (UniProt P05556) 2.04, HSPA9 (lysine site: K300) (UniProt P38646) 2.25, TLN1 (lysine site: K687) (UniProt Q9Y490) 3.61, IGSF8 (lysine site: K143) (UniProt Q969P0) 2.9, TMED9 (lysine site: K71) (UniProt Q9BVK6) 5.82, UniProt Q9NYU2 (lysine site: K362) 3.31, GANAB (lysine site: K269) (UniProt Q14697) 2.12, EGFR (lysine site: K212) (UniProt P00533) 2.63, SURF4 (lysine site: K154) (UniProt O15260) 4.16, GPC1 (lysine site: K42) (UniProt P35052) 2.38, ILF3 (lysine site: K553) (UniProt Q12906) 4.76, CCT3 (lysine site: K381) (UniProt P49368) 2.81, UniProt P41250 (lysine site: K646) 2.94, ZMPSTE24 (lysine site: K259) (UniProt O75844) 2.08, CANX (lysine site: K118) (UniProt P27824) 2.15, UniProt P61978 (lysine site: K422) 4.02, CCT2 (lysine site: K230) (UniProt P78371) 3.3, UniProt P61160 (lysine site: K368) 3.41, TAGLN2 (lysine site: K40) (UniProt P37802) 2.67

Lysine labeling ratio R10:1, active:
NUMA1 (lysine site: K891) (UniProt Q14980) 1.87, FRAS1 (lysine site: K2396) (UniProt Q86XX4) 1.59, RPS27A (lysine site: K113) (UniProt P62979) 1.38, CDCP1 (lysine site: K454) (UniProt Q9H5V8) 1.89, ITGA3 (lysine site: K620) (UniProt P26006) 1.8, PRDX5 (lysine site: K142) (UniProt P30044) 1.62, ACTR3 (lysine site: K42) (UniProt P61158) 1.04, LNPEP (lysine site: K626) (UniProt Q9UIQ6) 0.72, CALD1 (lysine site: K577) (UniProt Q05682) 1.1, DYNC1H1 (lysine site: K371) (UniProt Q14204) 1.14, DSG2 (lysine site: K451) (UniProt Q14126) 0.823
